In PubChem BioAssay (NCI):
The panel holds about 79,000 compounds, 15% with a hit somewhere; the sample as a whole holds those more often. Rule as the data show it: active = growth inhibition above about 70%; inactive = the rest.

Tests used:
[1] = NCI Yeast Anticancer Drug Screen. Data for the rad50 strain (AID 155);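 also: 0% = growth of vehicle-only cultures of the same strain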; conditions: S. cerevisiae rad50 strain growth inhibition; at 50.0 µM; hits give high values
Outline: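 Relative growth inhibition (compound vs vehicle) was measured in yeast with a defined repair-gene alteration.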

[2] = NCI Yeast Anticancer Drug Screen. Data for the mec2-1 strain (AID 157); conditions: S. cerevisiae mec2-1 strain, at 50.0 µM, hits give high values
Outline: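 Growth inhibition is read against vehicle-treated controls after compound exposure of the mec2-1 yeast strain, which is defective in DNA damage repair or cell cycle control.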

[3] = NCI Yeast Anticancer Drug Screen. Data for the sgs1 mgt1 strain (AID 161);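 also: 0% = growth of cultures given vehicle only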; conditions: S. cerevisiae sgs1 mgt1 strain, at 50.0 µM, hits give high values
Outline: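 Percent growth inhibition was derived by comparing compound-exposed mutant yeast with vehicle-exposed cultures. The strain carries alterations in DNA damage repair.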

[4] = NCI Yeast Anticancer Drug Screen. Data for the cln2 rad14 strain (AID 165);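 also: 0% = growth equal to vehicle treated cultures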; conditions: S. cerevisiae cln2 rad14 strain, at 50.0 µM, hits give high values
Outline: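 Growth inhibition, relative to vehicle-treated controls, is the read-out. The test organism is a yeast strain with defined genetic alterations, cln2 rad14.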

[5] = NCI Yeast Anticancer Drug Screen. Data for the bub3 strain (AID 167); conditions: S. cerevisiae bub3 mutant strain, at 50.0 µM, hits give high values
Outline: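 Screening used yeast with an engineered genetic alteration affecting cell cycle control. Compound-exposed cultures were compared with vehicle cultures, and reduced growth was taken as inhibition.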

[6] = NCI Yeast Anticancer Drug Screen. Data for the mlh1 rad18 strain (AID 175); conditions: S. cerevisiae mlh1 rad18 strain growth inhibition; at 50.0 µM; hits give high values
Outline: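 Cells of a genetically altered yeast strain, deficient in DNA damage repair, were treated with compound. Their growth was then compared with that of vehicle-treated cultures to give inhibition.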

Measured: growth inhibition

O=c1[nH]c2cc(Cl)c([N+](=O)[O-])cc2c2ccccc12
inactive: [1] 15.1% | [2] -7.35% | [3] 4.35% | [4] -42% | [5] -11.2% | [6] -0.25%

CCOC(CN(CC)CC)OCC
inactive: [1] -6.75% | [2] -27.6% | [3] -5.15% | [4] 7.2% | [5] -21.8% | [6] 2.15%

CCNS(=O)(=O)c1ccccc1
inactive: [1] -8.55% | [2] -29.2% | [3] -2.7% | [4] 5.9% | [5] -1.95% | [6] 14.7%

COCn1ccnc1C(=O)c1ccccc1
inactive: [1] -11.4% | [2] -13.8% | [3] -9.65% | [4] -27.1% | [5] -7.25% | [6] -5.15%

CC1(C)CC(N(CCO)CCO)CC(C)(C)N1O
inactive: [1] 4.05% | [2] -2.8% | [3] 11.4% | [4] -1.95% | [5] -7.2% | [6] 5.35%

COCC(OC)C(Cl)C(=O)Nc1ccc(Br)cc1 (stereo unspecified)
inactive: [1] 14.6% | [2] 31.1% | [3] 15.2% | [4] -14.4% | [5] 28.9% | [6] 10.8%

O=C1OC(c2ccc(Cl)cc2)=C/C1=C/c1ccccc1O
inactive: [1] -15.8% | [2] 4.75% | [3] -1.15% | [4] -47.7% | [5] -0.65% | [6] 5.05%

OC1c2ccccc2-c2c(Cl)cc(Cl)cc21 (stereo unspecified)
inactive: [1] 0.25% | [2] 6.1% | [3] 11.2% | [4] -45.9% | [5] 3.95% | [6] 1.95%

CC(O)CC(C)O (stereo unspecified)
inactive: [1] 1.9% | [2] -4.6% | [3] 2.95% | [4] -3.45% | [5] 6.15% | [6] 2.3%

NC(=O)C(Cc1ccccc1Cl)c1ccccc1 (stereo unspecified)
inactive: [1] -7.6% | [2] -2.9% | [3] -2.75% | [4] -43% | [5] -8.35% | [6] 12.7%

O=C(O)c1ccc2ccc(F)cc2c1Cc1ccccc1
inactive: [1] -4.15% | [2] -10.2% | [3] 12.9% | [4] 8.3% | [5] -1.4% | [6] -16.5%

CC(=O)OCC12CCC(C)=CC1O[C@H]1[C@@H](OC(C)=O)[C@H](OC(C)=O)[C@]2(C)[C@@]12CO2 (stereo partly specified)
inactive: [1] 24.6% | [2] -17.4% | [3] -19.6% | [4] 42.4% | [5] -14.6% | [6] 30.9%

Nc1nc2c(c(=O)[nH]1)CN(CCCN1CCOCC1)CN2
inactive: [1] -36.2% | [2] -26.1% | [3] -19.1% | [4] 68% | [5] -30% | [6] 0%

CN(C)CCn1cnc2sc3ccccc3c21
inactive: [1] -8.35% | [2] -15.5% | [3] -23.8% | [4] 24% | [5] -6.35% | [6] -23.8%

Oc1cccc(NCNC2Nc3ccccc3N2)c1
inactive: [1] 6.5% | [2] 14.7% | [3] -1.4% | [4] -11.1% | [5] 9.7% | [6] 13.6%

C=C1C(=O)O[C@H]2C[C@@H]1C(=O)CC(C)CCCC(C)=CCC[C@@]2(C)O (stereo partly specified)
inactive: [1] 24.4% | [2] 7.65% | [3] 15.2% | [4] 11.2% | [5] -0.1% | [6] -49.4%

Cc1ccc(NC2C=C(c3ccccc3)Oc3ccccc32)c(C)c1 (stereo unspecified)
inactive: [1] 20.1% | [2] -3.7% | [3] 20.9% | [4] -3.25% | [5] 14.1% | [6] 8.45%

S=C1Cc2c([nH]c3ccccc23)-c2ccccc2N1
inactive: [1] -11.1% | [2] 26.6% | [3] -8.85% | [4] -3.9% | [5] 23.2% | [6] 2.45%

COc1ccc(C(C)=O)cc1
inactive: [1] 34.5% | [2] 18.8% | [3] 30.6% | [4] 37.1% | [5] 29.9% | [6] 18.9%

O=Cc1c2cnc(c1O)CSCCCCSC2
inactive: [1] -9.2% | [2] -3.8% | [3] -10.8% | [4] -45.2% | [5] -16.4% | [6] -1.8%

Cc1ccc(SCCCN(C)C)cc1
inactive: [1] 42% | [2] 17.6% | [3] 35.6% | [4] 15.2% | [5] 14.2% | [6] 16.3%

O=C(O)c1ccccc1SC1OC(=O)c2ccccc21 (stereo unspecified)
inactive: [1] -0.45% | [2] -8.75% | [3] 2.35% | [4] -58.7% | [5] 2.75% | [6] -1.45%

COC(=O)C(Br)C(Br)c1ccc(OC)c(OC)c1 (stereo unspecified)
inactive: [1] -5.15% | [2] -9.8% | [3] 13.3% | [4] -30.6% | [5] 22.9% | [6] 16.2%

COc1cc2c(c([N+](=O)[O-])c1)NC(=O)C(c1ccccc1)S2 (stereo unspecified)
inactive: [1] -15.9% | [2] -12.3% | [3] -3.45% | [4] 23.1% | [5] 15.9% | [6] -3.95%

Cc1ccc(Cc2ccc(CCc3ccc(Cc4ccc(C)cc4)cc3)cc2)cc1
inactive: [1] 10.2% | [2] 7.15% | [3] 18.6% | [4] 32.4% | [5] 12.2% | [6] 11.5%

O=C(Cn1c(C(=O)c2ccccc2)nc2ccccc21)c1ccccc1
inactive: [1] -39.2% | [2] -16.6% | [3] -32.8% | [4] -8.95% | [5] -16.4% | [6] -18%

CCC(c1ccc(OC)cc1)C1NC(=S)NC1=O (stereo unspecified)
inactive: [1] 4.05% | [2] -30.1% | [3] 3.2% | [4] 6.45% | [5] 9.55% | [6] 11.6%

C(=N\N1CCN(/N=C/c2cccc3ccccc23)CC1)/c1cccc2ccccc12
inactive: [1] 16.2% | [2] 6.85% | [3] 19% | [4] 18.5% | [5] -0.65% | [6] 3.4%

CCC(CC)CC(=O)OC/C(=N\Nc1ccc([N+](=O)[O-])cc1[N+](=O)[O-])c1ccc(-c2ccccc2)cc1
inactive: [1] -30.9% | [2] 0.15% | [3] -2.85% | [4] -33.8% | [5] -12.2% | [6] -7%

CC1(O)CCC2(CCC(C)(O)CC2=O)C(=O)C1 (stereo unspecified)
inactive: [1] -7.85% | [2] -9.75% | [3] -0.45% | [4] -2.35% | [5] -12.6% | [6] -14.7%

COc1cc(C(=O)O)ccc1OC(C)=O
inactive: [1] 7.4% | [2] -20.1% | [3] -2.15% | [4] 2.15% | [5] -6.6% | [6] 1.35%

O=C(NCc1ccc2ccc3cccnc3c2n1)c1ccc[n+](Cc2ccccc2)c1
inactive: [1] -6.1% | [2] -11.6% | [3] 5.65% | [4] 3.5% | [5] 10.1% | [6] 1.75%

Cc1ccc(S(=O)(=O)Nc2nc3ccccc3c(=O)n2C2CCCCC2)cc1
inactive: [1] 27.2% | [2] 11.3% | [3] -43.2% | [4] 2.1% | [5] -19.5% | [6] -3.5%

CN(C)Cc1cc(CN(C)C)cc(CN(C)C)c1
inactive: [1] 0.3% | [2] 15.8% | [3] 3.45% | [4] -22.9% | [5] -11.2% | [6] -19.8%

CCCC(=O)C1=C(O)C(CC2=C(O)C(C)(C)C(=O)C(C(=O)CCC)=C2O)=C(O)C(C)(C)C1=O
inactive: [1] 26.3% | [2] -12.4% | [3] -2.5% | [4] 1% | [5] -0.15% | [6] 1.3%

Cc1cccc(C(C)C)c1NC(=O)C(=O)CC(=O)c1sc(Nc2ccccc2Cl)nc1C
inactive: [1] -40% | [2] -8.5% | [3] -0.45% | [4] -14.6% | [5] -30.1% | [6] 1.15%

Cc1c(CCCl)c(=O)n2c([nH]c3ccccc32)c1C#N
inactive: [1] 56.5% | [2] -56.5% | [3] 18.6% | [4] 5.2% | [5] -52.1% | [6] 62%

CC(=O)Oc1ccc2c(-c3ccccc3)c(Oc3ccc(Cl)cc3)c(=O)oc2c1
inactive: [1] -4.2% | [2] -5.05% | [3] -3.7% | [4] -16.1% | [5] 3.3% | [6] 4.35%

N#C/C(=C\NC(N)=S)c1nc2ccccc2s1
inactive: [1] -18.1% | [2] 7.15% | [3] -15.8% | [4] 24.8% | [5] -4.25% | [6] -11.7%

O=N/C(=C(\c1ccccc1)N1CCOCC1)c1ccccc1
inactive: [1] -10.2% | [2] 11.8% | [3] 9.6% | [4] -2.45% | [5] -20.6% | [6] 6.45%

O=C1c2ccccc2C(=O)N1CNc1cccc(Cl)c1
inactive: [1] 6.45% | [2] 13.2% | [3] 9.45% | [4] 10.1% | [5] 4.6% | [6] 22.4%
